{
  "source": "PubChem BioAssay AID1578",
  "about": "(Sanford-Burnham Center for Chemical Genomics, 2009)",
  "note": "Where “and” joins values, the source holds several entries; their conditions need not be identical. Equal entries are not always repeated. The whole screen tested about 290,000 compounds, of which about 3,000 (1%) were called active. The entries come from a sample that favours actives as a whole. A number with no mark means an inactive call. Cut-off read from the data, not from the text of the source: active = inhibition mostly above about 36% (no sharp cut-off); inactive = mostly below about 34%.",
  "data": [
    {"assay": "NOD1 signaling inhibitors, primary screen, cell-based, luminescence, uHTS (AID 1578);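 note: HEK-293T reporter cells stimulated with the NOD1 agonist gamma-tri-DAP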", "settings": "NOD1-driven NF-kB luciferase reporter cells, at 4 µM, stronger effect = higher value", "values": [
      {"smiles": "CCCCC(O)(CCCC)C(=O)NN(C(=O)CCl)c1ccccc1", "inhibition": "8.2%"},
      {"smiles": "COc1cc(C(=O)N2CCCCCCC2)ccc1OC1CCN(C(C)=O)CC1", "inhibition": "-27.7%"},
      {"smiles": "O=C(CC1Sc2ccccc2NC1=O)OC(C(=O)NCCc1ccccc1)c1cccnc1", "note": "(centres undefined)", "inhibition": "3.7%"},
      {"smiles": "O=C(CN1CCCC1=O)NC1(C(F)(F)F)NC(=O)N(Cc2ccccc2)C1=O", "note": "(centres undefined)", "inhibition": "-22.8%"},
      {"smiles": "O=C(O)c1nc(N2CCCC2)ncc1Cl", "inhibition": "0.1%"},
      {"smiles": "Cc1ccc(NC(=O)CN2CCN(C(=O)C3CCCO3)CC2)c(C)c1", "note": "(centres undefined)", "inhibition": "-8.7%"},
      {"smiles": "CCOC(=O)C1CCN(C(=O)CN(c2cc(Cl)ccc2OC)S(=O)(=O)c2ccccc2)CC1", "inhibition": "-33.5%"},
      {"smiles": "Cc1nc(N)ncc1-c1ccc2c(c1)OCO2", "inhibition": "2.9%"},
      {"smiles": "CCn1ncc(Br)c1C(=O)Nc1sc2c(c1C(N)=O)CCC2", "inhibition": "77.1% (active)"},
      {"smiles": "O=C(Nc1ccc(Br)c(C(F)(F)F)c1)c1ccc(C(F)(F)F)cc1", "inhibition": "41.9% (active)"},
      {"smiles": "COc1ccccc1N1CCN(C(=O)CSc2nc3ccccc3nc2N2CCCCC2)CC1", "inhibition": "8.8%"},
      {"smiles": "N#CCSc1n[nH]c2nc3c(c(=O)n12)C1(CCCC1)Cc1ccccc1-3", "inhibition": "16.8%"},
      {"smiles": "Cc1cc(=O)[nH]c(N/N=C/c2ccc(-c3ccc(F)cc3)o2)n1", "inhibition": "-56.3%"},
      {"smiles": "CC1=C(C(=O)OCc2ccccc2)C(c2ccccc2Cl)NC(=O)N1CCCC(=O)O", "note": "(centres undefined)", "inhibition": "17.1%"},
      {"smiles": "COc1ccccc1P(=O)(Cc1ccccc1[N+](=O)[O-])c1ccccc1", "note": "(centres undefined)", "inhibition": "-7.4%"},
      {"smiles": "N#C/C(=C\\c1cccc([N+](=O)[O-])c1)C(=O)NCC1CCCO1", "note": "(centres undefined)", "inhibition": "-21%"},
      {"smiles": "Cc1[nH]nc(Nc2ccccc2)c1[N+](=O)[O-]", "inhibition": "75.5% (active)"},
      {"smiles": "COc1cccc2c1-c1c(O)cccc1C2=O", "inhibition": "-18.2%"},
      {"smiles": "O=C(NC1CC1)C1CCN(C2CCN(C(=O)/C=C/c3cccc(F)c3F)CC2)CC1", "inhibition": "-10.9%"},
      {"smiles": "Cc1ccc(CN(C)C(=O)CCc2c[nH]c3ccccc23)o1", "inhibition": "-18.4%"},
      {"smiles": "CCOC(=O)c1c(CSc2ccc(C)cc2)oc2ccc(O)cc12", "inhibition": "30%"},
      {"smiles": "Cc1cc(=O)oc2cc(OCC(=O)NC(Cc3c[nH]c4ccc(O)cc34)C(=O)O)c(Cl)cc12", "note": "(centres undefined)", "inhibition": "-16.2%"},
      {"smiles": "Oc1ccc(Br)cc1-c1ccnn1-c1ccccc1", "inhibition": "82.1% (active)"},
      {"smiles": "CCC(=O)NC(c1cccs1)c1cc(Cl)c2cccnc2c1O", "note": "(centres undefined)", "inhibition": "32.2%"},
      {"smiles": "CC(=O)Nc1cccc(C(=O)/C=C/c2ccc(/C=C/C(=O)c3cccc(NC(C)=O)c3)cc2)c1", "inhibition": "85.5% (active)"},
      {"smiles": "COc1cc(/C=C/C(=O)Nc2nc3ccc(S(=O)(=O)N(C)C)cc3s2)cc(OC)c1OC", "inhibition": "28.3%"},
      {"smiles": "O=C(NCc1ccccc1)C1CCCN(S(=O)(=O)c2ccc(-n3cnnn3)cc2)C1", "note": "(centres undefined)", "inhibition": "34.5%"},
      {"smiles": "O=[N+]([O-])c1ccc(-c2ccc(/C=N/Nc3nc(N4CCCC4)nc(N4CCCC4)n3)o2)cc1", "inhibition": "-26.6%"},
      {"smiles": "O=C(CCC1CCCCC1)Nc1nnc(C(F)(F)F)s1", "inhibition": "77.4% (active)"},
      {"smiles": "COc1ccc(C(=O)Nn2c(SCC(=O)NCc3ccco3)nc3ccccc3c2=O)cc1", "inhibition": "-0.3%"},
      {"smiles": "CCOc1ccc2nc(SCC(=O)c3ccc(O)cc3O)sc2c1", "inhibition": "51.8% (active)"},
      {"smiles": "COC(=O)[C@@H](NC(=O)NCc1cccs1)C(C)C", "inhibition": "8.6%"},
      {"smiles": "NC(=O)c1nn(-c2ccc(Oc3ccccc3)cc2)c(=O)cc1O", "inhibition": "-23.2%"},
      {"smiles": "CC1=CC(C)(C)N2C(=O)C3(C(C#N)=C(N)OC4=C3C(=O)CC(C)(C)C4)c3cc(C)cc1c32", "note": "(centres undefined)", "inhibition": "13.2%"},
      {"smiles": "Cc1ccc(C(=O)NC(=S)/C=C2\\N(C)c3ccccc3C2(C)C)cc1", "inhibition": "15.2%"},
      {"smiles": "O=C(O)c1cccc(NC(=S)N/N=C/c2cccc(O)c2)c1", "inhibition": "-6.8%"},
      {"smiles": "CN1CCN(C(=S)c2ccc(Cl)cc2)CC1", "inhibition": "1.9%"},
      {"smiles": "COc1ccc(Cn2c3ccc(OC)cc3c3nc4ccccc4nc32)cc1", "inhibition": "-41.1%"},
      {"smiles": "O=C(CCl)Nc1ccc(-c2ccccc2)cc1", "inhibition": "78.6% (active)"},
      {"smiles": "COc1ccc(-c2c3c(nc4sc5c(=O)[nH]c(C)nc5c24)CCC3)cc1", "inhibition": "-23.6%"},
      {"smiles": "CCn1c(=O)c(C(=O)CC#N)c(N)n(Cc2ccccc2)c1=O", "inhibition": "-11.1%"},
      {"smiles": "CCN1CCN(Cc2ccc(NC(=O)c3ccc(C)c(NC(=O)N4CCNC4=O)c3)cc2C(F)(F)F)CC1", "inhibition": "-7.6% and 18%"},
      {"smiles": "CCC(=O)NCCc1nc2cc(NC(=O)COc3ccccc3)ccc2n1C", "inhibition": "-21.6%"},
      {"smiles": "Cc1nn(Cc2c(F)c(F)c(F)c(F)c2F)c(C)c1NC(=O)c1c([N+](=O)[O-])c(C)nn1C", "inhibition": "10.1%"},
      {"smiles": "Cc1cc(C2=NNC(=NC3CC3)SC2)c(C)n1Cc1ccco1", "inhibition": "90.4% (active)"},
      {"smiles": "COc1ccc(-c2nc(CN3CCN(c4ccccc4OC)CC3)c(C)o2)cc1", "inhibition": "-31.1%"},
      {"smiles": "CCOc1ccc(/C=N/N2C(=O)C(CC(=O)Nc3ccc(F)cc3F)SC2=NC)cc1OC", "note": "(centres undefined)", "inhibition": "-23%"},
      {"smiles": "O=C(CSc1nnnn1-c1ccccc1)Nc1ccc(Cl)cc1", "inhibition": "18.8%"},
      {"smiles": "CCOc1ccc(-c2nnc(NC(=O)Cc3ccc(OC)cc3)o2)cc1", "inhibition": "-18.3%"}
    ]}
  ]
}
